In PubChem BioAssay AID652195 (Johns Hopkins Ion Channel Center, 2013):

Molecular target: Short transient receptor potential channel 6 (Mus musculus) (UniProt Q61143)
Test: TRPC6 inhibition potency of TRPC4 inhibitor analogs, dose response, selectivity assay for selective TRPC4 inhibitor project, HEK293 cells, membrane potential dye, quadruplicate (AID 652195)
Conditions: FDSS; series mostly up to 20 µM; membrane potential ratio (lower = inhibition): at the top concentration;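 active means peak TRPC6 channel inhibition above 30% at some tested dose, with a fitted dose response curve; inactive means no inhibition at any dose or no curve fitted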

Short transient receptor potential channel 6 (Mus musculus), sequence (Q61143 whole entry, looked up): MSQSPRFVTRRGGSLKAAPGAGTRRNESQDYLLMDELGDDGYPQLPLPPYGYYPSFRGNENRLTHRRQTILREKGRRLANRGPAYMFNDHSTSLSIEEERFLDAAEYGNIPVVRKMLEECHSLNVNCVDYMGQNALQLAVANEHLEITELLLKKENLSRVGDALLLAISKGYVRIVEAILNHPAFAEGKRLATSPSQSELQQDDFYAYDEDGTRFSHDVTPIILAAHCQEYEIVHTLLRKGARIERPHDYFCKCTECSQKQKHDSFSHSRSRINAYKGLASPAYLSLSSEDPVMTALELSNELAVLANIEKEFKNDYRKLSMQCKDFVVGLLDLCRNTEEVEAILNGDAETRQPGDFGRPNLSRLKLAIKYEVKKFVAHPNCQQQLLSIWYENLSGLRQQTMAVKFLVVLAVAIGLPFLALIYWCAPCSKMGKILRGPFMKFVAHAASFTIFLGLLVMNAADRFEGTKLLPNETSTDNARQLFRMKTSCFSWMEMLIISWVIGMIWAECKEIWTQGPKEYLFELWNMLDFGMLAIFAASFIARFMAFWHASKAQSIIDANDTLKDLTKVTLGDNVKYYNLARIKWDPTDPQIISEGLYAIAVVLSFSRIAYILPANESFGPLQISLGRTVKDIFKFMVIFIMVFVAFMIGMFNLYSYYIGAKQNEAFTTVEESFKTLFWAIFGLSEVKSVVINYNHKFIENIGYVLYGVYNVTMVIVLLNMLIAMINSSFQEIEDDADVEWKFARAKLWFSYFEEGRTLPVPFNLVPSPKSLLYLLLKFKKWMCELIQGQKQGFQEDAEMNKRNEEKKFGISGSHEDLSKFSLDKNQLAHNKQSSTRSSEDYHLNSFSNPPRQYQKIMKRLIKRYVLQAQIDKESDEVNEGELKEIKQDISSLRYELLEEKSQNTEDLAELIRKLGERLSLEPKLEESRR

Membrane potential ratio (lower = inhibition), inactive:
Cc1cc(N(C)C)nc2ccccc12 37.2
Cc1cc(N2CCCC(F)C2)nc2ccccc12 (centres undefined) 35.9
Cc1cc(N2CCC(F)(F)CC2)nc2ccccc12 43.2
FC1CCN(c2ccc3ccccc3n2)CC1 37.4
FC1(F)CCN(c2ccc3ccccc3n2)CC1 39.6
Cc1cc(-n2cccc2)nc2ccccc12 41.5
Cc1cc(N2CCC(O)C2)nc2ccccc12 (centres undefined) 33.5
Cc1cc(N2CCC(O)CC2)nc2ccccc12 44.3
c1ccc2nc(N3CCCC3)ccc2c1 35.8
OC1CCN(c2ccc3ccccc3n2)CC1 50.8
OC1CCN(c2ccc3ccccc3n2)C1 (centres undefined) 42.2
O=C1CCN(c2ccc3ccccc3n2)CC1 43.8
Cc1cc(-n2ccnc2)nc2ccccc12 50.2
FC1CCCN(c2ccc3ccccc3n2)C1 (centres undefined) 43.5
Cc1cc(N2CCC(=O)CC2)nc2ccccc12 40.5
Cc1cc(-n2cccn2)nc2ccccc12 42.6
OC1CCCN(c2ccc3ccccc3n2)C1 (centres undefined) 36.9
C[C@H]1CCCN1c1ccc2ccccc2n1 30.5
Cc1cc(N2CCC(F)CC2)nc2ccccc12 37.7
